# PubChem BioAssay (NCATS)
# Inconclusive results are not listed. Calls of active or inactive are those of the source. The call rests on the fitted dose curve; in most records, active means well fitted inhibition curve with a large enough effect; inconclusive means small, poorly fitted or top-dose-only effect; inactive means flat fitted curve, though single readings scatter.
# System: CRL-7250
# Assay: Cytotoxic Profiling of Annotated Libraries Using Quantitative High-Throughput Screening (AID 1296008); further: nearly all actives have a fitted effect of over 60% in size
# Details: Five cell lines viability, CellTiter-Glo ATP luminescence, 48-72 h; max response: hits give low values
# Outline: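 Cytotoxicity was measured as CellTiter-Glo ATP luminescence, read after 10 min at room temperature. Compound treatment of the cells lasted 48 or 72 hr at 37 degrees Celsius in a qHTS format.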
# On the % scale 0 is the no-effect control and ±100 the full control effect; potency means the concentration at half of the fitted maximal effect.
Structure (SMILES),max response,outcome,Potency
CC1=C(C(=O)OCc2ccccc2)C(c2ccc(-c3ccccc3)cc2)NC(=O)N1CCCCCC(=O)O (centres undefined),-0.424% (inactive),,
CC1C=CC2CCCCC2C1CCC1CC(O)CC(=O)O1 (centres undefined),-5.84% (inactive),,
CC(C)Oc1ccc(C(=O)NC(CNC(=O)CN(C)C)Cc2ccc(-c3cn4cccc(C(C)O)c4n3)cc2)cc1Cl (centres undefined),-25.1% (inactive),,
N[C@@]1(C(=O)O)CC[C@H]2[C@H](C(=O)O)[C@H]21,,inactive,
CC(=O)NCC(=O)N1C2CCC1c1cc(Nc3ncc(C(F)(F)F)c(NC4CCC4)n3)ccc12 (centres undefined),,,1640 nM (active)
CC(=O)OC1CC2(C)C3=CCC4(C)C5C(O)C(O)C(C(C)C)C5(C)CCC4(C)C3CCC2C(C)(C)C1OC1OC(CO)C(O)C(O)C1O (centres undefined),-9.78% (inactive),,
CC(C)(O[C@@H]1O[C@H](CO)[C@@H](O)[C@H](O)[C@H]1O)C(OC(=O)/C=C\c1ccc(O)cc1)C(=O)OCc1ccc(O[C@@H]2O[C@H](CO)[C@@H](O)[C@H](O)[C@H]2O)cc1 (some centres undefined),-12.2% (inactive),,
C[C@@H]1O[C@@H](O[C@H]2[C@H](O[C@H]3[C@H](O)[C@@H](C(=O)O)O[C@@H](O[C@H]4CC[C@@]5(C)C(CC[C@]6(C)C5CC[C@]57OC[C@@]8(CCC(C)(C)CC85)[C@H](O)C[C@]76C)C4(C)C)[C@@H]3O[C@@H]3O[C@H](CO)[C@@H](O[C@@H]4OC[C@@H](O)[C@H](O)[C@H]4O)[C@H](O)[C@H]3O)O[C@H](CO)[C@H](O)[C@@H]2O)[C@H](O)[C@H](O)[C@H]1O (some centres undefined),-4.31% (inactive),,
CC(C)/C=C1\NC(=O)C(C(C)C)n2c1nc1c(c2=O)C=CC=CO1 (centres undefined),-11.8% (inactive),,
CC1=C(CO)C(=O)O[C@@H]([C@@H](C)[C@H]2CC[C@H]3[C@@H]4C[C@H]5O[C@]56[C@@H](O)C=CC(=O)[C@]6(C)[C@H]4CC[C@]23C)C1,,,3990 nM (active)
Cc1ccccc1C#Cc1ccc(CCC(=O)O)cc1,-3.17% (inactive),,
COc1cc(C(=O)NC2CCN(C)CC2)ccc1Nc1ncc2c(n1)N(C1CCCC1)CC(F)(F)C(=O)N2C,,,2310 nM (active)
N#Cc1cnc2cnc(NCc3cccnc3)cc2c1Nc1ccc(F)c(Cl)c1,,,5170 nM (active)
C/C(=C\CCC(C)CCO)C(=O)O[C@@H]1[C@@H](O)[C@H](OC2OC=C(C(=O)O)C3CCC(C)(O)C23)O[C@H](CO)[C@H]1O (some centres undefined),,inactive,
COc1c2c(c(C)c3c1C(=O)OC3)OC1(C)CC(O)C34OC(OC)(OC3(C)C)C(O)CC4(C)C1C2 (centres undefined),,inactive,
CC1(C)CC[C@]2(C(=O)OC3OC(CO)C(O)C(O)C3O)CC[C@]3(C)C(=CCC4[C@@]5(C)CC[C@H](OC6OC(C(=O)O)C(O)C(OC7OC(CO)C(O)C(O)C7O)C6O)C(C)(C)C5CC[C@]43C)C2C1 (some centres undefined),1.42% (inactive),,
COc1cc(N)c(Cl)cc1C(=O)NC[C@@H]1CCN2CCC[C@@H]12,-16.7% (inactive),,
CC(C)CC(=O)OC1OC=C(CO[C@@H]2O[C@H](CO)[C@@H](O)[C@H](O)[C@H]2O)C2CC(O)C(O)(CO)C12 (some centres undefined),3.01% (inactive),,
C=CC1C(OC2OC(CO)C(O)C(O)C2O)OC=C(C(=O)OC)C1CC1CC(=O)CC(CCc2ccc(O)cc2)O1 (centres undefined),3.27% (inactive),,
O=C(CSc1nc2c(c(=O)n1-c1ccccc1)SCC2)Nc1ccc(-c2ccccc2)cn1,,,231 nM (active)

Structure (SMILES),max response,outcome,Potency
CC(=O)c1cc2c(cc1O)OC(C)(C)C=C2,,inactive,
COC(=O)C12CCC(C)C(C)C1C1=CCC3C4(C)CCC(OC(C)=O)C(C)(C)C4CCC3(C)C1(C)CC2 (centres undefined),-3.42% (inactive),,
CC1(C)CCCC2(C)C(CO)C(CO)=CCC12 (centres undefined),-20.3% (inactive),,
Cc1ccc([N+](=O)[O-])cc1S(=O)(=O)N(C)/N=C/c1cnc2ccc(Br)cn12,,,82 nM (active)
Nc1nc(-n2cc(C(=O)O)c(=O)c3cc(F)c(N4CC(O)C4)c(Cl)c32)c(F)cc1F,-9.26% (inactive),,
COc1ccc(CN2C(=O)C(=O)c3cc(S(=O)(=O)N4CCC[C@H]4COc4cccnc4)ccc32)cc1,,inactive,
CC12CCC(C(OC3OC(COC4OCC(O)(CO)C4O)C(O)C(O)C3O)C1)C(C)(C)O2 (centres undefined),2.4% (inactive),,
Cc1cc(NC(=O)Nc2ccc(F)c(F)c2)n(-c2ccccc2)n1,4.98% (inactive),,
CNC(=O)c1ccccc1Nc1nc(Nc2ccc3c(c2OC)CCCC(N2CCN(CCO)CC2)C3)ncc1Cl (centres undefined),,,7310 nM (active)
COC(=O)CC1CC(c2ccc(O)cc2)=NO1 (centres undefined),-3.02% (inactive),,
C[C@@H]1O[C@@H](O[C@H]2[C@H](O)[C@@H](O[C@@H]3O[C@H](CO)[C@@H](O)[C@H](O[C@@H]4O[C@H](CO)[C@@H](O)[C@H](O)[C@H]4O)[C@H]3O)[C@H](O[C@H]3CC[C@@]4(C)C(=CC[C@@H]5C4CC[C@@]4(C)C5C[C@@H]5OC6(CC[C@@](C)(CO[C@@H]7O[C@H](CO)[C@@H](O)[C@H](O)[C@H]7O)O6)[C@@H](C)[C@@H]54)C3)O[C@@H]2CO)[C@H](O)[C@H](O)[C@H]1OC1OC(CO)C(O)C(O)C1O (some centres undefined),-6.48% (inactive),,
Cc1ccc(C)c(OCCn2cc(C(=O)O)c3ccccc32)c1,-3.65% (inactive),,
CC1=C(C(=O)O)/C(=C\CO[C@@H]2O[C@H](CO)[C@@H](O)[C@H](O)[C@H]2O)C(OC(=O)/C=C\c2ccc(O)cc2)C1 (some centres undefined),3.65% (inactive),,
O=C(O)C(O[C@@H]1O[C@H](CO[C@@H]2O[C@H](CO)[C@@H](O)[C@H](O)[C@H]2O)[C@@H](O)[C@H](O)[C@H]1O)c1ccccc1 (some centres undefined),-5.65% (inactive),,
COc1ccc(-c2c(-c3cc(C(=O)O)ccn3)ncn2C)cc1,4.8% (inactive),,
COc1cc2ncnc(Nc3cccc(O)c3)c2cc1OC,,inactive,
C[C@@H]1O[C@@H](O[C@H]2[C@H](O)[C@@H](C(=O)O)O[C@@H](O[C@H]3CC[C@@]4(C)C(CC[C@]5(C)C4CC=C4C6CC(C)(C)CC[C@]6(C(=O)O)CC[C@]45C)C3(C)C)[C@@H]2O[C@@H]2OC[C@@H](O)[C@H](O)[C@H]2O)[C@H](O)[C@H](O)[C@H]1O (some centres undefined),3.95% (inactive),,
[N-]=[N+]=N[C@]1(CO)O[C@@H](n2ccc(=O)[nH]c2=O)[C@@H](O)[C@@H]1O,0.828% (inactive),,
CC1CCC23COC(=O)C2=CC(O)CC3C1(C)CCC1=CC(O)OC1=O (centres undefined),-0.17% (inactive),,
